The source of these data is PubChem BioAssay (NCATS).

Several values for one entry are separate records, joined by “and”; a condition that tells them apart may be missing. Equal entries are not always repeated. Records with an inconclusive call do not appear. Activity calls are given as the source filed them. Unless noted, calls follow the shape of the dose curve; as a rule, active = well fitted curve in the direction sought with a large enough effect; inconclusive = small, poorly fitted or top-dose-only effect, or another doubt; inactive = no such curve, though single readings can be large; an effect the other way counts as inactive or inconclusive. A value given as a limit tells only on which side of the number the result lay.

Test [1] in a line: Cell Viability - Hek293 (AID 427;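 active = compounds whose dose-response curve shows a full or clear partial loss of cell viability, called from curve shape rather than a numeric limit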;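 also: potency is read from the fitted curve at half-maximal effect; cells exposed to compound for 40 hours at 37 °C before reading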). The conditions noted are these: qHTS. The essentials:
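HEK293 cells in complete medium were exposed to compound for 40 hr at 37 °C, then cellular ATP was read by CellTiter-Glo luminescence. Data were normalized to DMSO (basal) and 100 uM tamoxifen (100% inhibition), and AC50 came from Hill fits.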
On the technique in general: In qHTS, concentration-response curves come from the screen itself.

Test [2] in a line: Cell Viability - NIH 3T3 (AID 541).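 Also: plate controls were DMSO alone for no effect and tamoxifen positive control for full effect; nearly all actives have a fitted effect of over 25% in size.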 The following applies: NIH 3T3 cell viability, qHTS; activity change, negative = cytotoxicity: at 92.2 µM (top of the series). Put shortly: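 Cells seeded at 1000/well, rested 5 hr at 37 °C, then dosed and incubated 40 hr at 37 °C. CellTiter-Glo added, 20 min room temperature, luminescence read. AC50 by Hill fit.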
Test [3] can be described thus: Cellular Toxicity (caspase-3) HepG2 (AID 654).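 Also: cells exposed to compound for 16 hours before reading; 0% = DMSO alone and 100% = caspase signal from 100 µM tamoxifen.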 The conditions noted are these: HepG2 caspase-3 activation, luminescence, 0% = DMSO only, 100% = tamoxifen; series mostly up to 92.2 µM. The essentials: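 Caspase 3/7 activation in HepG2 is measured as rising luminescence after a 16 hr treatment at 37 °C. Values are scaled between DMSO basal and 100 uM tamoxifen, and AC50 is fitted with the Hill equation.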

Test [4] can be described thus: Cellular Toxicity (caspase-3) Hek293 (AID 664). The following applies: HEK293 caspase-3 activation, DMSO = 0%, 100 µM tamoxifen = 100%; series mostly up to 92.2 µM. The essentials: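 qHTS, HEK293 (human embryonic kidney), 16 h cpd exposure in complete medium. Caspase-3/7 activation = luminescence increase; normalized to DMSO/100 uM tamoxifen; Hill-fit AC50.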
Test [5] in a line: Cellular Toxicity (caspase-3) NIH 3T3 (AID 666).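 Also: caspase signal read after 16 h compound exposure.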 The conditions noted are these: NIH 3T3 caspase-3 activation, apoptosis/toxicity, 0% DMSO, 100% is 100 µM tamoxifen; series mostly up to 92.2 µM. Put shortly:
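Cells were plated at 1000 per well and incubated 5 hr at 37°C, then compound was added for 16 hr. Caspase-Glo 3/7 reagent followed for 20 min at room temperature before luminescence was read.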

Test [6] in a line: MultiTox-Fluor Cytotoxicity Assay - LYMP1-003 - Live Cells (AID 962).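 Also: 0% = DMSO only and full loss = 92 µM tetraoctylammonium bromide; cytotoxic hits lower the live-cell protease signal.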 The following applies: LYMP1-003 lymphoblastoid cells, MultiTox-Fluor live-cell protease fluorescence; series mostly up to 92.2 µM. Put shortly: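 Acute cytotoxicity is scored as a drop in live-cell protease activity in human lymphoblastoid LYMP1-003 cells after 16 hr compound exposure at 37 C. AC50 values come from Hill-equation modelling of concentration-response data.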

Test [7] in a line: Cell Viability - LYMP2-005 (AID 967).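 Also: plate controls were DMSO only for no effect and 92 µM tetraoctylammonium bromide control for full effect.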 The conditions noted are these: LYMP2-005 lymphoblastoid cell viability; series mostly up to 92.2 µM. The essentials: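 CellTiter-Glo luminescence (cellular ATP) read-out; LYMP2-005 lymphoblastoid cells, 2500/well, 5 h pre-incubation, then 24 h compound exposure at 37 C in complete medium. Tetraoctylammonium bromide positive control; AC50 by standard Hill fit.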

Test [8] can be described thus: Cell Viability - LYMP2-009 (AID 968).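 Also: 0% = DMSO alone and the full-kill end = tetraoctylammonium bromide at 92 µM; nearly all actives have a fitted effect of over 55% in size.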 The conditions noted are these: LYMP2-009 lymphoblastoid cell viability; series mostly up to 92.2 µM.
The nature of test [9]: Cell Viability - LYMP2-017 (AID 972).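 Also: cells exposed to compound for 24 hours at 37 °C; % is scaled to controls: 0 for no effect and ±100 for the full control effect; nearly all actives have a fitted effect of over 55% in size.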 The conditions noted are these: LYMP2-017 lymphoblastoid cell viability; series mostly up to 92.2 µM. Put shortly:
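Cytotoxicity is scored as a concentration-dependent drop in cellular ATP in a human lymphoblastoid line after 24 hr treatment at 37 C. Values are AC50s from Hill-equation modelling.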

Test [10] is described as follows: Cell Viability - LYMP2-019 (AID 973).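 Also: 0% = DMSO alone and full effect = 92 µM tetraoctylammonium bromide; nearly all actives have a fitted effect of over 55% in size.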 The conditions noted are these: LYMP2-019 lymphoblastoid cell line viability; series mostly up to 92.2 µM. Put shortly: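 Cytotoxicity is scored as a concentration-dependent drop in cellular ATP after cells (2500/well) receive compound for 24 hr at 37 C. Tetraoctylammonium bromide serves as positive control.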
Test [11] is described as follows: Cell Viability - LYMP2-021 (AID 974).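 Also: compound exposure lasts 24 hours at 37 °C; % is scaled to controls: 0 for no effect and ±100 for the full control effect; nearly all actives have a fitted effect of over 55% in size.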 The following applies: LYMP2-021 lymphoblastoid cells viability; series mostly up to 92.2 µM. The essentials: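 Loss of cellular ATP, measured with a luciferase-based CellTiter-Glo readout, serves as the toxicity signal in human lymphoblastoid cells treated for 24 hours at 37 C. Potency is reported as AC50 from a standard Hill model.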

A short description of test [12]: Cell Viability - LYMP2-016 (AID 984). The conditions noted are these: LYMP2-016 lymphoblastoid cell viability, qHTS; series mostly up to 92.2 µM. The essentials: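 Human lymphoblastoid cells (LYMP2-016), 2500/well in complete medium, preincubated 5 hr at 37 C, then compound-treated 24 hr at 37 C. Intracellular ATP read by CellTiter-Glo luminescence after 30 min at room temperature; AC50 from Hill-equation concentration-response fits.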

The nature of test [13]: Cell Viability - LYMP2-022 (AID 987). The conditions noted are these: LYMP2-022 lymphoblastoid cell viability; series mostly up to 92.2 µM. Put shortly:
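Cells were seeded at 2500 per well, rested 5 hr at 37 C, and treated with titrated compounds for 24 hr at 37 C. Cellular ATP was then quantified by luciferase luminescence, and AC50 values were derived from Hill-modelled concentration-response curves.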

A short description of test [14]: Cell Viability - LYMP2-026 (AID 989). Also: % is scaled to controls: 0 for no effect and ±100 for the full control effect; nearly all actives have a fitted effect of over 50% in size. The conditions noted are these: LYMP2-026 lymphoblastoid cell viability, qHTS; series mostly up to 92.2 µM. The essentials: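 Cells are seeded at 2500 per well and held 5 hr at 37 C. Compounds are added in concentration series for 24 hr, then CellTiter-Glo reagent is applied and luminescence read.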
Test [15] is described as follows: qHTS assay for small molecule agonists of retinoid X receptor alpha signaling (AID 588544). The conditions noted are these: HEK293T RXRa-UAS-bla, beta-lactamase reporter, 18 h; 530 nm emission.
A short description of test [16]: qHTS assay for small molecule antagonists of retinoid X receptor alpha signaling (AID 588546).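 Also: cells stimulated with 9-cis-retinoic acid as agonist; % is scaled to controls: 0 for no effect and ±100 for the full control effect.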 The conditions noted are these: HEK293T RXRa-UAS-bla, beta-lactamase ratio, antagonist mode; measured here: W530 green channel, cytotoxicity proxy. Put shortly:
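Beta-lactamase reporter inhibition, read as CCF4 fluorescence ratio (ex 405, em 460/530 nm) after 2 h at RT. HEK293T UAS-bla cells, 2500/well, were stimulated with 9-cis-RA at 500 or 100 nM final alongside test compound for 18 h at 37 C.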

The target in test [17] is Voltage-gated inwardly rectifying potassium channel KCNH2 (Homo sapiens) (UniProt Q12809). Put plainly: qHTS Assay for Small Molecule Inhibitors of the Human hERG Channel Activity (AID 588834).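 Also: top concentration of the series differs between compounds; % is scaled to controls: 0 for no effect and ±100 for the full control effect; lower thallium flux fluorescence means stronger hERG block; nearly all actives have a fitted effect of over 50% in size.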 The conditions noted are these: U2OS BacMam hERG, FluxOR thallium flux fluorescence; series mostly up to 92.2 µM. The essentials: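 In hERG-transduced U2OS cells, dye-loaded for 1 hr at room temperature in dark, test compounds incubated 10 min at 37 °C before thallium stimulation. AC50 values derived by Hill modelling of concentration-response.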
Sequence of Voltage-gated inwardly rectifying potassium channel KCNH2 (Homo sapiens) (Q12809 whole entry, looked up): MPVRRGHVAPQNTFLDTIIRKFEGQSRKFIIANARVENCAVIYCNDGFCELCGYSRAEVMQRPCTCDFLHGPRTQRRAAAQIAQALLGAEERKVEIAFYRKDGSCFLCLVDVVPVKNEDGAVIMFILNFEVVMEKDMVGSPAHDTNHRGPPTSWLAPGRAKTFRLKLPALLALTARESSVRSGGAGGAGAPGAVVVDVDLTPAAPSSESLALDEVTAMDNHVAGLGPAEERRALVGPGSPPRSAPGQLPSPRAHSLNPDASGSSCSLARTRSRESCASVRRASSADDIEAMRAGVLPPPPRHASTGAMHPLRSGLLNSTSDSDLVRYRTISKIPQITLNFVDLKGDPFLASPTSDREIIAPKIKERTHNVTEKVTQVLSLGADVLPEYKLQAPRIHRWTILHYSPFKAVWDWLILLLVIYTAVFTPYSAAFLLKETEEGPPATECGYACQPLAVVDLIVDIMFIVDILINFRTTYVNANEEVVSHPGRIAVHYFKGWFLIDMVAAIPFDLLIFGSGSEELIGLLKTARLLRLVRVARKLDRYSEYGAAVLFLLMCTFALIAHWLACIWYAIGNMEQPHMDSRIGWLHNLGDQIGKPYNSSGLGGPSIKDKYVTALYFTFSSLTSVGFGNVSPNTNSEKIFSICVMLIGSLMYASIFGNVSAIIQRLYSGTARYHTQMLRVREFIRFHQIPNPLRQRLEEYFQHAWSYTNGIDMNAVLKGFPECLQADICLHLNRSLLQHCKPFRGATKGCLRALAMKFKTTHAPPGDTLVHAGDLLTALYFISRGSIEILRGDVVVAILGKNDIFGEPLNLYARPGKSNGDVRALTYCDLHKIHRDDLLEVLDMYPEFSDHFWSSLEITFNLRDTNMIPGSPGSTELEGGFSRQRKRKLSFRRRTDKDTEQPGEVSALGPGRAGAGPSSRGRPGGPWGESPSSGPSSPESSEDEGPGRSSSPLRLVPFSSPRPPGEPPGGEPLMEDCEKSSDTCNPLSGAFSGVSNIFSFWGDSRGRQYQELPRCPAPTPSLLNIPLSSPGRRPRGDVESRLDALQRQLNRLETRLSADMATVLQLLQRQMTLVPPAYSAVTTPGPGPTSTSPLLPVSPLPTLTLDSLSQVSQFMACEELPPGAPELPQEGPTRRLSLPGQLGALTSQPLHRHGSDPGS

A short description of test [18]: qHTS assay for small molecule disruptors of the mitochondrial membrane potential - 5 hr assay (AID 651755; calls by dose curve; also: % is scaled to controls: 0 for no effect and ±100 for the full control effect; nearly all actives have a fitted effect of over 40% in size). The following applies: JC-1-type ratio dye; series mostly up to 92.2 µM. The essentials: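 Seed HepG2 overnight, add compound, incubate 5 hr at 37C and 5% CO2, stain 30 min with Mito-MPS, then measure monomer (490/535 nm) and aggregate (540/590 nm) fluorescence.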

The target in test [19] is Peroxisome proliferator-activated receptor alpha (Homo sapiens) (UniProt Q07869). Briefly: qHTS assay for small molecule agonists of the peroxisome proliferator-activated receptor alpha (PPARalpha) signaling pathway (AID 651778). Also: % of control where 0% means no effect. The following applies: PathHunter PPARalpha complementation, chemiluminescence, 6 h; stronger effect = higher value. Put shortly:
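Cells plated at 2,000/well and held overnight at 37 C, 5% CO2, then compound added by pin tool for 6 hr; after PathHunter detection reagent and 60 min at room temperature, chemiluminescence from enzyme complementation was read.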

Test [20] can be described thus: qHTS assay for small molecule agonists of the antioxidant response element (ARE) signaling pathway measured by Nrf2-dependant transcriptional activity (AID 720636; active = well fitted curve in the direction sought with a large enough effect in the repeat runs; an effect the other way counts as inactive or inconclusive; also: % of control where 0% means no effect). The conditions noted are these: ARE-luc HepG2, Nrf2 luciferase reporter, 16 h; series mostly up to 92.4 µM. Put shortly: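 We exposed ARE-luc HepG2 cells, seeded in assay medium with 1% dialyzed FBS and allowed 6 hr to adhere, to test compounds overnight (16 hr, 37 C) before measuring luciferase with ONE-Glo.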

Sequence of Peroxisome proliferator-activated receptor alpha (Homo sapiens) (Q07869 whole entry, looked up): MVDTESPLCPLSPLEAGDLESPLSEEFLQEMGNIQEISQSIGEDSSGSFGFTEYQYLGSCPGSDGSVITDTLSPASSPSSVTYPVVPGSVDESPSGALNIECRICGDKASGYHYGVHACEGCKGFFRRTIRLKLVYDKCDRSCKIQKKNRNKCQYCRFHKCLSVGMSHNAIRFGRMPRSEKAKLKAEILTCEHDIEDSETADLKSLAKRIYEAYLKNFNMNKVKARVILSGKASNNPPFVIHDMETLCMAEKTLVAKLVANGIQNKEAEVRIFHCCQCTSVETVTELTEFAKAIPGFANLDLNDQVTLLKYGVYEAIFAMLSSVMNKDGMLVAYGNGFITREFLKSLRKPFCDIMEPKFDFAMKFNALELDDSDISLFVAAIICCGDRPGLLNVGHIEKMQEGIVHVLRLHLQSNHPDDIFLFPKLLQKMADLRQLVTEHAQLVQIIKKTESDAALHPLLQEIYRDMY

Consider `C=CCOC(C)=O`, for which, in test [1], the Potency was > 92 µM (inactive). For the same compound, the activity change, negative = cytotoxicity in test [2] is -5.94% (inactive). For the same compound, the compound was called inactive in test [3], in [4], in [5] and in test [20]. For the same compound, the Potency entry in [6], in [7], in [8], in test [9], in test [10] and in test [11] was “inactive” in each case. Also, the Potency result in test [12], in test [13], in test [14], in test [17] and in [18] was “inactive” throughout. Also, the max response in test [15] was -7.26%; in test [16], -2.08%; in test [19], 7.33% (inactive).
In the case of `C=CC(C)=O`, the Potency in test [1] is > 92 µM (inactive). The activity change, negative = cytotoxicity in [2] is -2.38% (inactive). Also, the compound was called inactive in [3], in [4], in [5] and in test [20]. The Potency entry in test [6], in test [7], in test [8], in test [9], in [10] and in test [11] was “inactive” each time. The Potency result in test [12], in [13], in test [14], in test [17] and in test [18] was “inactive” each time. The max response was -8.63% in test [15], -5.91% in test [16] and -1.26% (inactive) in test [19].
For `c1ccc(OP(Oc2ccccc2)Oc2ccccc2)cc1`, the Potency in [1] is > 92 µM (inactive). The activity change, negative = cytotoxicity in [2] was 7% (inactive). Further, the outcome in test [3], in test [4], in test [5] and in test [20] was inactive. Further, the Potency entry in test [6], in [7], in test [8], in test [9], in [10] and in test [11] was “inactive” each time. Besides, the Potency result in test [12], in test [13], in [14], in [17] and in test [18] was “inactive” each time. The max response was 3.52% and -16.1% in [15]; -3.76% and -10.6% in test [16]; -2.33% (inactive) and -1.84% (inactive) in test [19].
Regarding `C1CCC2CCCCC2C1` (stereo not given), the Potency in test [1] was > 92 µM (inactive). Also, the activity change, negative = cytotoxicity in test [2] was -13.5% (inactive). In addition, the compound was classed as inactive in [3], in test [4], in test [5] and in [20]. For the same compound, the Potency result in [6], in [7], in test [8], in [9], in test [10] and in [11] was “inactive” each time. The Potency result in [12], in [13], in test [14], in [17] and in [18] was “inactive” throughout. The max response in [15] is -13.4%; in [16] it was -2.39%; in test [19], -8.42% (inactive).
Consider `C=CCOC(=O)c1ccccc1N`, for which, in test [1], the Potency was > 92 µM (inactive). Further, the activity change, negative = cytotoxicity in test [2] is -10.8% (inactive). In addition, the compound was classed as inactive in [3], in [4], in test [5] and in test [20]. The Potency result in test [6], in [7], in [8], in [9], in test [10] and in test [11] was “inactive” each time. For the same compound, the Potency entry in test [12], in test [13], in test [14], in test [17] and in test [18] was “inactive” in each case. Also, the max response in [15] was 1.54%; in test [16] it was -12.2%; in test [19], 1.13% (inactive).
